In the supplement of paper PMC10981050:
Values joined by “and” are separate entries in the source; they are usually repeats but may differ in a detail not shown here. Equal values may be shown once. Where a name gives a salt, the structure may show the parent alone.

How the values were obtained:
Assay in all cases: cell viability relative to vehicle control; higher = less cytotoxic
Conditions in all cases: 10 µM
[1] = tested on: K562
Procedure, shortened: (§1)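 Each screen used CRISPR-edited mutant and wild-type clones from four leukaemia lines. Compounds were acoustically dispensed at a single 10 µM dose, and CellTiter-Glo luminescence was read after 48 h with the supernatant first removed. Viability was analysed in Genedata Screener and given as percent of the on-plate vehicle control.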

[2] = tested on: MARIMO
Procedure, shortened: as §1

[3] = tested on: MOLM14
Procedure, shortened: as §1

[4] = tested on: OCI-AML2
Procedure, shortened: as §1

Row | Compound | cell viability ([1]; SRSF2 genotype: SRSF2 P95H/wt) | cell viability ([1]; SRSF2 genotype: SRSF2 wt/wt) | cell viability ([2]; SRSF2 genotype: SRSF2 P95H/wt) | cell viability ([2]; SRSF2 genotype: SRSF2 wt/wt) | cell viability ([3]; SRSF2 genotype: SRSF2 P95H/wt) | cell viability ([3]; SRSF2 genotype: SRSF2 wt/wt) | cell viability ([4]; SRSF2 genotype: P95H/wt) | cell viability ([4]; SRSF2 genotype: wt/wt)
1 | NCCCCCC(=O)O | 99% and 100% | 99.6% | 101% | 98.5% | 103% | 105% | 113% | 99%
2 | CC(C)c1cnn2c(NCc3ccccc3)cc(NCCCCCCN)nc12 | 86.8% and 99.7% | 101% | 89.9% | 87.8% | 95.9% | 98.5% | 89.4% | 87.5%
3 | CCCCCCNC(=O)n1cc(F)c(=O)[nH]c1=O [Carmofur] | 96% and 94.6% | 82% | 74.1% | 81% | 42.2% | 27.3% | 57.9% | 58.3%
4 | NCc1c[nH]c(=S)n1[C@@H]1CCc2c(F)cc(F)cc2C1 [(R)-Nepicastat HCl] | 101% and 97% | 102% | 94.9% | 110% | 97.2% | 101% | 104% | 103%
5 | O=C(O)c1cc(O)cc(Cl)c1 [3-chloro-5-hydroxybenzoic Acid] | 104% and 101% | 103% | 96.3% | 95.1% | 105% | 107% | 96.9% | 109%
6 | C[C@@H](c1ccc2nccn2c1)n1nnc2ncc(-c3cnn(C)c3)nc21 [Savolitinib(AZD6094, HMPL-504)] | 94.1% and 97.5% | 104% | 94.3% | 91% | 96.6% | 97.2% | 90.3% | 96.5%
7 | CNC[C@H](O)[C@@H](O)[C@H](O)[C@H](O)CO [Meglumine] | 108% and 107% | 107% | 108% | 106% | 101% | 107% | 112% | 109%
8 | Cc1ccc(NC(=O)c2ccc(CN3CCN(C)CC3)cc2)cc1Nc1nc(-c2cccnc2)cs1 [Masitinib (AB1010)] | 6.35% and 18.8% | 12.1% | 72.5% | 59.7% | 70.3% | 67.8% | 52% | 52.1%
9 | CC(C)C[C@H](NC(=O)[C@H](CCc1ccccc1)NC(=O)CN1CCOCC1)C(=O)N[C@@H](Cc1ccccc1)C(=O)N[C@@H](CC(C)C)C(=O)[C@@]1(C)CO1 [Carfilzomib (PR-171)] | 2.27% and 2.75% | 1.72% | 0.54% | 1.08% | 0.49% | 0.49% | 0.45% | 0.57%
10 | C=CC[S+]([O-])C[C@H](N)C(=O)O (stereo partly drawn) [Alliin] | 105% | 107% | 104% | 96.5% | 114% | 107% | 102% | 98.2%
11 | CN(C/C=C/C#CC(C)(C)C)Cc1cccc2ccccc12 [Terbinafine] | 99.7% and 97.5% | 103% | 96.2% | 108% | 104% | 105% | 105% | 110%
12 | CNCC[C@@H](Oc1ccccc1C)c1ccccc1 [Atomoxetine HCl] | 111% and 112% | 108% | 100% | 94.9% | 101% | 106% | 115% | 94.6%
13 | CCCCCCCC/C=C\CCCCCCCC(=O)OCC [Ethyl Oleate] | 101% and 94.1% | 97.8% | 86.5% | 100% | 92.3% | 95% | 88.7% | 93.7%
14 | CCOC(=O)N[C@@H]1CC[C@@H]2[C@@H](C1)C[C@H]1C(=O)O[C@H](C)[C@H]1[C@H]2/C=C/c1ccc(-c2cccc(F)c2)cn1 | 80.4% and 87% | 80.8% | 83.3% | 82.5% | 81.6% | 83.6% | 65.1% | 64.7%
15 | CC1CNc2c(cccc2S(=O)(=O)N[C@@H](CCCNC(=N)N)C(=O)N2CC[C@@H](C)C[C@@H]2C(=O)O)C1 (stereo partly drawn) [Argatroban Monohydrate] | 103% and 94.3% | 96.2% | 96.9% | 103% | 97.8% | 106% | 93.6% | 94%
16 | CN1C(C(=O)Nc2ccccn2)=C(O)c2ccccc2S1(=O)=O [Piroxicam (Feldene)] | 99.5% and 103% | 100% | 97.3% | 106% | 97.6% | 105% | 104% | 105%
17 | CC(C)CN(C[C@@H](O)[C@H](Cc1ccccc1)NC(=O)O[C@H]1CCOC1)S(=O)(=O)c1ccc(N)cc1 [Amprenavir (Agenerase)] | 89.2% and 83.5% | 86.4% | 77.8% | 93.5% | 90.2% | 89.8% | 101% | 99.4%
18 | O=C(Nc1cccnc1)c1cc(-c2ccnc(F)c2)ccc1OCc1ccccc1 | 97.4% and 102% | 94.6% | 97.5% | 102% | 104% | 98.7% | 95.8% | 95.6%
19 | CC(NC(=O)Cc1cc(F)cc(F)c1)C(=O)NC(C(=O)OC(C)(C)C)c1ccccc1 (stereo not drawn) | 98.8% and 103% | 106% | 83.2% | 95.7% | 96.8% | 103% | 90% | 102%
20 | O=C(NCCS(=O)(=O)c1ccc(C(F)(F)F)cn1)c1ccc(Cl)cc1 | 103% and 96.6% | 102% | 91.2% | 102% | 102% | 99.2% | 91.7% | 102%
21 | C[C@]12C[C@@H](O)[C@@H]3C[C@@]1(O[C@@H]1O[C@H](CO)[C@@H](O)[C@H](O)[C@H]1O)[C@@]3(COC(=O)c1ccccc1)C(=O)O2 [Albiflorin] | 103% and 108% | 107% | 96.9% | 94.5% | 104% | 98.4% | 98.3% | 92.9%

Row | Compound | cell viability ([1]; SRSF2 genotype: SRSF2 P95H/wt) | cell viability ([1]; SRSF2 genotype: SRSF2 wt/wt) | cell viability ([2]; SRSF2 genotype: SRSF2 P95H/wt) | cell viability ([2]; SRSF2 genotype: SRSF2 wt/wt) | cell viability ([3]; SRSF2 genotype: SRSF2 P95H/wt) | cell viability ([3]; SRSF2 genotype: SRSF2 wt/wt) | cell viability ([4]; SRSF2 genotype: P95H/wt) | cell viability ([4]; SRSF2 genotype: wt/wt)
22 | Cc1c[nH]c(=O)[nH]c1=O [Thymine] | 99.9% and 101% | 96.8% | 101% | 95.1% | 109% | 102% | 106% | 101%
23 | OC[C@H]1O[C@H](OC[C@H]2O[C@H](O[C@]3(CO)O[C@H](CO)[C@@H](O)[C@@H]3O)[C@H](O)[C@@H](O)[C@@H]2O)[C@H](O)[C@@H](O)[C@H]1O [D-(+)-Raffinose pentahydrate] | 114% and 103% | 118% | 104% | 103% | 112% | 113% | 104% | 103%
24 | O=C(O)c1ccc2c3c1cccc3c(=O)n1c3ccccc3nc21 | 104% and 102% | 102% | 107% | 106% | 96.6% | 99.9% | 104% | 97.5%
25 | COC(=O)CCC(C)C1CCC2C3C(O)CC4CC(O)CCC4(C)C3CC(O)C12C (stereo not drawn) [Methyl Cholate] | 97.3% and 98.1% | 101% | 104% | 112% | 55.6% | 89% | 102% | 81.8%
26 | O=C(O)C=C(CC(=O)O)C(=O)O [cis-Aconitic acid] | 109% and 108% | 101% | 102% | 113% | 102% | 103% | 97.9% | 106%
27 | CCN(CC)CC(=O)Nc1c(C)cccc1C [Lidocaine hydrochloride] | 102% and 103% | 106% | 101% | 107% | 99.3% | 102% | 100% | 97.1%
28 | C[C@@H]1Cc2c([nH]c3ccccc23)[C@@H](c2c(F)cc(/C=C/C(=O)O)cc2F)N1CC(C)(C)F | 106% and 105% | 108% | 107% | 104% | 101% | 97.4% | 117% | 107%
29 | Nc1ncnc2c1c(-c1cnc3[nH]ccc3c1)nn2C1CCCC1 | 6.97% and 21.9% | 9.11% | 27.8% | 26.9% | 9.21% | 13.2% | 2.15% | 7.66%
30 | O=C(Nc1cccc(C(F)(F)F)c1)c1cccc2cc(Oc3cc(CO)ncn3)ccc12 | 80.8% and 91.3% | 87.8% | 101% | 121% | 86.9% | 98.6% | 90.7% | 96.3%
31 | C[C@@H]1CN(c2c(F)c(N)c3c(=O)c(C(=O)O)cn(C4CC4)c3c2F)C[C@H](C)N1 [Sparfloxacin] | 103% | 108% | 99.7% | 104% | 101% | 106% | 109% | 105%
32 | COc1cc2nc(N3CCCC3)nc(NCCCCCN3CCCC3)c2cc1OC | 2.75% and 3.32% | 4.26% | 9.85% | 3.33% | 0.26% | 0.27% | 0.31% | 0.37%
33 | COc1ccc(-c2coc3cc(O[C@@H]4O[C@H](CO)[C@@H](O)[C@H](O)[C@H]4O)ccc3c2=O)cc1O [Calycosin-7-O-beta-D-glucoside] | 95% and 99% | 98.5% | 93% | 105% | 112% | 110% | 97.1% | 106%
34 | COc1cc(Cc2cnc(N)nc2N)cc(OC)c1OC [Trimethoprim] | 102% and 101% | 94.4% | 103% | 104% | 102% | 104% | 101% | 101%
35 | CCCc1cc(=O)[nH]c(=S)[nH]1 [Propylthiouracil] | 107% and 91.6% | 94% | 93.1% | 96.5% | 100% | 96.8% | 106% | 110%
36 | CCCCCCCCCCCCCCCCCC[N+](C)(C)C [Trimethyloctadecylammonium bromide] | 13.1% and 20% | 48.1% | 12.1% | 16.6% | 0.73% | 0.49% | 0.97% | 2.46%
37 | CCN1CCCC1CNC(=O)c1cc(S(=O)(=O)CC)c(N)cc1OC (stereo not drawn) [Amisulpride] | 104% and 101% | 105% | 102% | 107% | 109% | 108% | 109% | 110%
38 | C[C@@H](OC[C@@]1(c2ccccc2)CC[C@]2(CCC(=O)N2)CN1)c1cc(C(F)(F)F)cc(C(F)(F)F)c1 [Rolapitant] | 54% and 72.1% | 68.8% | 52.3% | 48.8% | 54.5% | 44.5% | 45.2% | 39.1%
39 | COc1ccc(-c2ccc3c(N4CCOC[C@@H]4C)nc(N4CCOC[C@@H]4C)nc3n2)cc1CO | 39.7% and 40.4% | 35.5% | 54.4% | 46.2% | 30.4% | 26.2% | 26.5% | 27.7%
40 | Cc1cc(O)c2c(c1)C(=O)c1cc(O)cc(O)c1C2=O [Emodin] | 85.5% and 86.8% | 90.4% | 90.9% | 100% | 109% | 107% | 89.1% | 83.7%
41 | Cc1c(NC(=O)c2ccc(C(C)(C)C)cc2)cccc1-c1cn(C)c(=O)c(Nc2ccc(C(=O)N3CCOCC3)cc2)n1 | 94% and 92.1% | 90.8% | 91.5% | 97.4% | 96.1% | 93.4% | 82% | 87.4%
